Bioassay records as filed in PubChem.
Rows were chosen to be rich in hits. Some 21% of all compounds tested hit in one or more screens of this group.
NS1 inh: qHTS Assay for Inhibitors of Influenza NS1 Protein Function. Potency, µM (doses to about 46.1 µM), without a hit: top-dose activity, positive = more growth. hit rate 0.4% among 270,000; calls by dose curve; also: potency is read from the fitted curve at half-maximal effect; actives are rising curves; nearly all actives have a fitted effect of over 50% in size
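A cell-based growth assay was used: compounds that relieve NS1-induced slow growth of budding yeast raise OD600. Assay medium was yeast nitrogen base with ammonium sulphate and -URA supplement, pH 6.0, with 2% galactose.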
Cycloheximide cs: Cycloheximide Counterscreen for Small Molecule Inhibitors of Shiga Toxin. cell reporter, cycloheximide protein synthesis inhibition counterscreen. max response, %. hit rate 12% among 300,000. AID 2314, 2010; in the data active = max response mostly above about 13%, no sharp cut-off; inactive = mostly below about 14%; also: read at 38.3 µM for the half of the compounds with a filed dose; 0% is about no effect
SARS PLP yeast: qHTS of Yeast-based Assay for SARS-CoV PLP; AID 485353, 2010; S. cerevisiae expressing SARS-CoV PLpro, growth rescue; Potency, µM (titrated, usually from 32.9 µM), for the others: top-dose activity, positive = growth rescue, actives largely listed as activators; hit rate 0.19% among 330,000; calls by dose curve; also: potency is read from the fitted curve at half-maximal effect; 0% is about no effect; nearly all actives have a fitted effect of over 55% in size
Pf growth 96h: Primary qHTS for delayed death inhibitors of the malarial parasite plastid, 96 hour incubation. AID 504834, 2011. Potency, µM (doses to about 28.7 µM), for inactives: top-dose activity change, negative = inhibition, hits mostly inhibitors. hit rate 6.9% among 320,000. P. falciparum luciferase reporter growth, 96 h; also: potency is read from the fitted curve at half-maximal effect; % is scaled to controls: 0 for no effect and ±100 for the full control effect
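Two-generation exposure (96 h) targets delayed-death phenotype. Reporter parasites carrying integrated firefly luciferase, in red cells at 2% hematocrit and 0.05% parasitemia final, kept at 37 C, 5% CO2; luminescence loss indicates inhibition.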
Pf growth 48h: Primary qHTS for delayed death inhibitors of the malarial parasite plastid, 48 hour incubation | P. falciparum luciferase growth in erythrocytes, 48 h | Potency, µM (series often up to 28.7 µM), for inactives: at the top dose activity change, negative = inhibition, usual class: inhibitors | hit rate 5.9% among 310,000; also: potency is read from the fitted curve at half-maximal effect; % is scaled to controls: 0 for no effect and ±100 for the full control effect
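Parasite viability was followed by luminescence of a genomically integrated firefly luciferase. Cultures held 0.1% parasitemia at 2% hematocrit (final), incubated under 5% CO2 at 37 C.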
Shiga inhibitor: A qHTS for Small Molecule Inhibitors of Shiga Toxin. AID 2315, 2010. hit rate 9.2% among 290,000. Vero cells, Shiga toxin protein synthesis inhibition reporter. inhibition, % at 38.7 µM; in the data active = inhibition mostly above about 28%, no sharp cut-off; inactive = mostly below about 43%; also: 0% is about no effect
The depositor's hits bear a star; [ ] = dose if it differs, or a comment. Unless noted, calls follow the shape of the dose curve; as a rule, active = well fitted inhibition curve with a large enough effect; inconclusive = small, poorly fitted or top-dose-only effect, or another doubt; inactive = no such curve, though single readings can be large or run the other way.

Results for c1ccc(CSc2ccc(-c3cccs3)nn2)cc1 ?
NS1 inh: -1%; Cycloheximide cs: 31*; SARS PLP yeast: 1%; Pf growth 96h: 156%; Pf growth 48h: 200%; Shiga inhibitor: 40*

How did COc1ccc(OC)c2nc(-c3ccc4c(c3)OCO4)ccc12 do in these assays?
NS1 inh: -36%; Cycloheximide cs: 62*; SARS PLP yeast: -2%; Pf growth 96h: 422%; Shiga inhibitor: 105*

How did O=C(c1cccc([N+](=O)[O-])c1)N1CCN(S(=O)(=O)/C=C/c2ccccc2)CC1 do in these assays?
SARS PLP yeast: 12%; Pf growth 96h: inconclusive; Pf growth 48h: inconclusive

Results for COc1ccc2nc(/C(C#N)=C\c3ccc(Oc4ccc([N+](=O)[O-])cn4)cc3)[nH]c2c1 ?
NS1 inh: inconclusive; Cycloheximide cs: -6; SARS PLP yeast: 7%; Pf growth 96h: inconclusive; Pf growth 48h: 15µM*; Shiga inhibitor: -5

What do the screens show for `CN(CC(=O)Nc1ccc(Cl)c(C(F)(F)F)c1)C(=O)COC(=O)C1CC2CCCC(C1)C2=O` (stereo not given)?
SARS PLP yeast: 0%

How did Nc1cc(-c2cccc([N+](=O)[O-])c2)[nH]n1 do in these assays?
NS1 inh: 9%; Cycloheximide cs: 16*; SARS PLP yeast: -2%; Pf growth 96h: 56%; Pf growth 48h: 13%; Shiga inhibitor: 2

Results for CN(c1ccc(C(=O)Nc2ccc(Cl)cn2)cc1)S(=O)(=O)c1ccccc1 ?
NS1 inh: -48%; Cycloheximide cs: 12; SARS PLP yeast: -2%; Pf growth 96h: -27%; Pf growth 48h: -13%; Shiga inhibitor: 20

Results for COc1ccc(C(=O)/C=C/Nc2cc(C)ccn2)cc1 ?
NS1 inh: -71%; Cycloheximide cs: 29*; SARS PLP yeast: -2%; Pf growth 96h: -50%; Pf growth 48h: 82%; Shiga inhibitor: 38

How did COc1ccccc1[C@@H]1C(c2ccccc2)=NN(c2ccc(Br)cc2)[C@H]1C(=O)N1CCOC1=O do in these assays?
Cycloheximide cs: -1; SARS PLP yeast: 17%; Shiga inhibitor: 45

What do the screens show for `CC(C)(C)C(=O)NC(=S)Nc1cccc(C(=O)O)c1`?
NS1 inh: 0%; Cycloheximide cs: 45*; SARS PLP yeast: 0%; Pf growth 96h: 33%[5.75 µM]; Pf growth 48h: 213%; Shiga inhibitor: 84*

How did COc1cc(C(O)C(=O)O)ccc1O (stereo not given) do in these assays?
NS1 inh: -10%; Pf growth 96h: 0%; Pf growth 48h: 10%

What do the screens show for `Cc1ccc(/C(N)=N/OC(=O)COc2ccccc2Cl)cc1`?
NS1 inh: -5%; Cycloheximide cs: 39*; SARS PLP yeast: -2%; Pf growth 96h: 58%; Pf growth 48h: 75%; Shiga inhibitor: 97

How did Cc1c([N+](=O)[O-])cc(S(=O)(=O)Nc2ccncc2)cc1[N+](=O)[O-] do in these assays?
NS1 inh: 12%; Cycloheximide cs: -3; SARS PLP yeast: 0%; Pf growth 96h: 8%; Pf growth 48h: 3%; Shiga inhibitor: -11

How did COc1ccc(N(CC(=O)NCc2cccs2)S(=O)(=O)c2ccc(F)cc2)cc1 do in these assays?
SARS PLP yeast: -1%; Pf growth 96h: inconclusive; Pf growth 48h: inconclusive

How did CCCNc1ncccc1C(N)=O do in these assays?
NS1 inh: 3%; Cycloheximide cs: -7; SARS PLP yeast: -5%; Pf growth 96h: inconclusive; Pf growth 48h: 28%; Shiga inhibitor: -9

How did Cc1ccccc1-n1c([C@@H]2C[C@H]2c2ccccc2)n[nH]c1=S do in these assays?
NS1 inh: 3%; Cycloheximide cs: -2; SARS PLP yeast: 0%; Pf growth 96h: 16%; Pf growth 48h: 0%; Shiga inhibitor: -9

What do the screens show for `CC1(C)NC(=O)N(CCCOc2ccc(Br)cc2Cl)C1=O`?
NS1 inh: -36%; Cycloheximide cs: 40*; SARS PLP yeast: -3%; Pf growth 48h: 105%; Shiga inhibitor: 134*

Results for NC(=O)c1cccc(C[C@H](C(=O)O)N2C(=O)c3ccc(C(=O)O)cc3C2=O)c1 ?
Cycloheximide cs: 8; SARS PLP yeast: 2%; Pf growth 96h: 20%; Pf growth 48h: inconclusive; Shiga inhibitor: -3

How did COc1ccc(C(=O)Nc2ccccc2C(=O)NC(Cc2ccc(O)cc2)C(=O)NNC(=O)c2ccccc2)cc1 (stereo not given) do in these assays?
NS1 inh: 29%; Cycloheximide cs: 20*; SARS PLP yeast: -10%; Pf growth 96h: 32%; Pf growth 48h: 10µM*; Shiga inhibitor: -2

Results for CCCCN1C(=N)N([C@@H](C)CN2CCC[C@H]2CN2C(N)=NC[C@H]2CC(C)C)C[C@H]1[C@H](C)CC ?
SARS PLP yeast: -2%

How did O=C(NC1CC1)c1ccc2snnc2c1 do in these assays?
NS1 inh: 3%; Cycloheximide cs: -2; SARS PLP yeast: 1%; Pf growth 96h: -3%; Pf growth 48h: 14%; Shiga inhibitor: 17

Results for CN(C)c1ccc(-c2n[nH]c(=S)n2-c2ccccc2)cc1 ?
Cycloheximide cs: 8; SARS PLP yeast: 1%; Pf growth 96h: inconclusive; Pf growth 48h: 2%[5.75 µM]; Shiga inhibitor: -3

How did CCNC(=S)N(CCc1c(C)[nH]c2ccccc12)Cc1cc(OC)c(OC)c(OC)c1 do in these assays?
NS1 inh: -14%; Cycloheximide cs: -4; SARS PLP yeast: 2%; Pf growth 96h: inconclusive; Pf growth 48h: inconclusive; Shiga inhibitor: -19

How did O=C(COC(=O)CCS(=O)(=O)c1ccccc1)NC(=O)c1ccc(OC(F)F)cc1 do in these assays?
SARS PLP yeast: -4%; Pf growth 96h: 10%; Pf growth 48h: -3%

Results for CC(C)c1ccc(S(=O)(=O)N2CCN(C(=O)CN3C(=O)c4ccccc4C3=O)CC2)cc1 ?
SARS PLP yeast: 16%

How did O=c1[nH]c2ccc(S(=O)(=O)N3CCN(S(=O)(=O)c4ccc5c(c4)OCCO5)CC3)cc2[nH]c1=O do in these assays?
Cycloheximide cs: -7; Shiga inhibitor: -4

Results for O=C(N/N=C\C=C\c1ccco1)c1cc(-c2ccc3ccccc3c2)n[nH]1 ?
NS1 inh: 15%; Cycloheximide cs: 24*; SARS PLP yeast: -2%; Pf growth 96h: 4%; Pf growth 48h: -10%; Shiga inhibitor: active
